Data taken from PubChem BioAssay AID1745850 (National Center for Advancing Translational Sciences (NCATS), 2022).
Among all 2,100 compounds or so, about 260 (12%) were called active. Another 58% or so got no clear call; they are omitted. This is one part of the list. A number with no mark means an inactive call. The call rests on the fitted dose curve; in most records, active means well fitted cell-killing curve with a large enough effect; inconclusive means small, poorly fitted or top-dose-only effect, or effect the other way; inactive means flat fitted curve, though single readings scatter.

Assay: Viability Counterscreen for Confirmatory qHTS for Inhibitors of ATXN expression; further: nearly all actives have a fitted effect of over 50% in size
Conditions: HEK-293 ATXN2-luc cells viability, CellTiter-Fluor, 24 h; activity change, negative = cytotoxicity: at the top concentration
From the text: PI: Daniel Scoles Ph.D. University of Utah School of Medicine, Salt Lake City, Utah MLPCN Grant: NS073009 Spinocerebellar ataxia type 2 (SCA2) is a multisystem neurodegenerative disease caused by a dominantly acting mutation leading to expansion of a polyQ domain in the ataxin-2 protein (ATXN2). SCA2 patients develop progressive ataxia and later lose function in other neuronal systems. Prominent parkinsonian signs develop in some patients. Like many neurodegenerative disorders, no symptomatic or disease-modifying treatments are known. The primary objective of the proposed research is to identify compounds inhibiting ATXN2 expression and to test them for efficacy in SCA2 mouse models. We have developed a cell-based assay paired with an in vivo mouse model using identical luciferase expression constructs. This approach takes advantage of an ATXN2-luciferase transgene, with the luciferase gene flanked by the upstream and downstream portions of the ATXN2 gene. Here we describe a 5-7 dose quantitative high thoroughput screen (qHTS) for compounds lowering ATXN2 expression. We screened the NIH Molecular Libraries Small Molecule Repository (MLSMR) and NCGC's mechanistically annotated (MIPE) and drug repurposing (NPC) collections of compounds for lowering expression of an ATXN2-luciferase reporter in HEK-293 cells. The assay is a multiplexed cell viability assay to ensure target reduction in the absence of cytotoxicity. Secondary qHTS assays included a CMV-luciferase reporter expressed in HEK-293 cells as well as a biochemical assay using recombinant luciferase to detect inhibitors of the reporter enzyme. Compounds that inhibit ATXN2 expression but is not cytotoxic were selected for confirmatory and secondary screens.
PROTOCOL TABLE (as described by Inglese J, Shamu CE and Guy RK. 2007) SEQUENCE No. (e.g., 1, 2, 3, etc.); […] (e.g., Cells, Incubation, Reagent, etc.); VALUE; DESCRIPTION. 1; Cells; 4 uL; white, solid bottom, 1536-well Greiner assay plate. 2; Incubation; 2 hr; 37 degree C in 5% humidified CO2. 3; Compounds; 23 nL; Kalypsis pintool (Wako USA) equipped with a 1536-well pin head. 4; Incubation; 24 hr; 37 degree C in 5% humidified CO2. 5; Reagent; 1 uL; Gly-Phe-7-Amino-4-trifluoromethylcoumarin. 6; Incubation; 30 min; 37 degree C in 5% humidified CO2. 7; Detection; Fluorescence; ViewLux plate reader (PerkinElmer). 8; Reagent; 3 uL; SteadyGlo luciferase solution (Promega). 9; Incubation; 5 min; room temperature. 10; Detection; Luminescence; ViewLux plate reader (PerkinElmer). NOTES (numbers refer to Sequence numbers above) 1. S2 cells expressing ATXN2-luciferase reporter were suspended in phenol-red free DMEM and dispensed in assay plates using a Multidrop Combi dispenser (Thermo Fisher Scientific). Wells containing medium only were plated on each plate, and values were used to normalize (100% inhibition) in the luciferase and CellTiter-Fluor assays. 2. Assay plates were incubated. Evaporation was prevented by covering assay plates with metal lids containing holes to allow gas diffusion. 3. Compounds were added in a dose response manner with the final concentrations of 57, 11.4, 2.28, 0.46, 0.091, 0.018, 0.0037 uM. Vehicle-only plates, with DMSO being pin-transferred to columns 5-48, were inserted uniformly at the beginning and the end of each library to monitor and record any shifts in assay performance. 5. 125 uM Gly-Phe-7-Amino-4-trifluoromethylcoumarin (MP Biomedicals) working concentration was used at a final concentration of 25 uM. 7. To assess cell viability; the assay plates were read using the ViewLux high-throughput CCD imager (PerkinElmer), wherein single end-point fluorescence measurement was acquired (excitation 405/10; emission 540/25 nm). 8. Detection reagent SteadyGlo Luciferase (Promega) was added to the assay plate. 10. Luminescence is then measured on the ViewLux imager equipped with a clear emission filter using a 2 sec exposure. […]
Potency means the concentration at half of the fitted maximal effect.

SMILES | activity change, negative = cytotoxicity | Potency
Cc1ccc(/C=C2\SC(=S)N(CCCC(=O)Nc3cc(C)on3)C2=O)cc1 | -20.5% | 
CCCCCc1ccc(OCCC[n+]2ccccc2)c(CCCCC)c1 |  | 20 µM (active)
O=C(/C=C/c1ccc(Cl)cc1)Nc1ccc(CN2CCOCC2)cc1 | -13.1% | 
CC(C)C[C@H](N)c1cn([C@@H](CCCCN)C(=O)N2CCNCC2)nn1 | 1.29% | 
Cn1c(SCC(=O)Nc2cc(Cl)cc(Cl)c2)nnc1-c1ccc2nonc2c1 | -28.1% | 
CCOC(=O)c1c(-c2ccccc2)oc2ccc(OCC(=O)NN)cc12 | -25.4% [at 57.5 µM] | 
OC[C@@H]1[C@@H](c2ccc(F)cc2)C(c2ccccc2)=NN1c1ccccc1 | 28.7% [at 57.5 µM] | 
NC(=O)c1cccc(Nc2nc(C(N)Cc3ccc(C(F)(F)F)cc3)cs2)n1 (stereo not drawn) | -3.62% | 
CN1CCC[C@H]1CCNc1ccc2c(=O)c3ccccc3n(C)c2c1 | 14.2% [at 57.5 µM] | 
CCN(CC)S(=O)(=O)c1cccc(C(=O)N/N=C(\C)c2ccc(O)cc2O)c1 | -17.5% [at 57.5 µM] | 
O=C(CN1C(=O)c2ccccc2S1(=O)=O)c1ccc(Cl)cc1Cl | -6.86% [at 57.5 µM] | 
CCOC(=O)c1c(-n2cccc2)sc2c1CCCC2=O | -20% [at 57.5 µM] | 
OC(c1ccccc1)(c1nc(-c2cc3ccccc3o2)cs1)C(F)(F)F (stereo not drawn) | -13% [at 57.5 µM] | 
NCCCCCc1nnc(SCc2ccccc2Cl)o1 | -25.5% | 
CCOC(=O)C(NS(=O)(=O)c1ccc(C)cc1)(C(F)(F)F)P(=O)(OCC(C)C)OCC(C)C (stereo not drawn) | -12.5% | 
O=C1C=C(Nc2ccccc2O)c2ccccc2C1=O |  | 20 µM (active)
CC(NC1=CC(=O)c2cccnc2C1=O)C(O)c1ccccc1 (stereo not drawn) |  | 31.6 µM (active)
COc1cc(/C=N/Nc2ccc(Cl)c(C(=O)O)c2)ccc1OC(=O)c1ccco1 | 1.6% | 
NC(Cc1ccc(Cl)cc1)c1csc(Nc2nccc(C(F)(F)F)n2)n1 (stereo not drawn) |  | 28.2 µM (active)
CNc1ccccc1C(=O)OC(C)C(=O)Nc1ccc(Cl)cn1 (stereo not drawn) | 5.42% | 
Nc1nc(NCCCN2CCOCC2)nc(Nc2cccc(Cl)c2)c1[N+](=O)[O-] | -23% | 
COc1ccc(/C=C2/CSC/C(=C/c3ccc(OC)c(OC)c3)C2=O)cc1OC |  | 11.2 µM (active)
CC(C)C(=O)NC(c1ccccc1)c1cc([N+](=O)[O-])c2cccnc2c1O (stereo not drawn) |  | 22.4 µM (active)
CCc1nc2ccccc2c(C(=O)OCC(=O)Nc2ccc(NC(C)=O)cc2)c1C | -22.7% | 

SMILES | activity change, negative = cytotoxicity | Potency
Cc1ccc(/C=C2\SC(=S)N(CCCC(=O)Nc3cccnc3)C2=O)cc1 |  | 31.6 µM (active)
CCN(CC)C(=O)C1=C(C)N(CCC2=CCCCC2)C(=O)C(CC(=O)NC(c2ccccc2)c2ccccc2)C1 (stereo not drawn) | -11.3% | 
CN(C)CCNc1ccc2ncn3c4ccc(O)cc4c(=O)c1c23 | -23.3% | 
O=C(N/N=C\c1cc(Br)ccc1O)c1ccc(S(=O)(=O)N2CCCCC2)cc1 | 7.84% | 
Oc1c(C(c2ccccn2)N2CCC(Cc3ccccc3)CC2)cc(Cl)c2cccnc12 (stereo not drawn) |  | 25.1 µM (active)
O=C(Cn1cnc([N+](=O)[O-])c1)Nc1cc(Oc2ccc(Cl)cc2Cl)cc([N+](=O)[O-])c1 |  | 3.16 µM (active)
CC1(C)Cc2ccccc2C2=NNC(=O)C2=N1 |  | 28.2 µM (active)
OC(c1ccccc1)(c1nc(-c2ccc3ccccc3c2)cs1)C(F)(F)F (stereo not drawn) | 1.3% | 
CCCCC/C=C/C1=CC(=O)C[C@H](c2ccc(OC)c(OC)c2)C1 | -22.6% [at 57.5 µM] | 
Cc1ccc(OCCNC(=O)c2cncc(Br)c2)cc1C | -20.8% [at 57.5 µM] | 
O=C(Nc1nc(-c2ccc(F)c(F)c2)cs1)Nc1ccc(F)cc1F |  | 2.82 µM (active)
COc1cccc(OCC(=O)Nc2cc(Cl)ccc2Oc2ccccc2)c1 | 6.08% | 
Cc1ccc(-c2c(C#N)c(N)n3c(nc4ccccc43)c2C#N)cc1 | -27.3% [at 57.5 µM] | 
O=[N+]([O-])c1ccc(O)c(/C=N/Nc2ccccn2)c1 |  | 10 µM (active)
COc1ccc2c(c1)CCCN2S(=O)(=O)c1ccc(Cl)cc1 | -21.8% [at 57.5 µM] | 
Cc1cc(C)n(-c2ccc(C(=O)N3CCN(S(=O)(=O)c4cccc(Br)c4)CC3)cc2)n1 | -15.9% | 
O=C(NC(c1ccccc1)c1ccc2ccccc2n1)C1CCN(CCOc2ccc(Cl)cc2Cl)CC1 (stereo not drawn) |  | 25.1 µM (active)
Cn1cc(SCC(=O)Nc2nc3ccccc3s2)c2ccccc21 | -4.73% | 
N#Cc1cc2cc3c(cc2nc1SCC(=O)N1CCOCC1)OCCO3 | -8.91% | 
Cn1nnnc1Sc1ncnc2scc(Br)c12 |  | 20 µM (active)
COc1cccc(/C=N/NC(=O)c2cc3c(OC)cccc3[nH]2)c1O | -32.3% [at 57.5 µM] | 
CC(Sc1ccc(Cl)cc1)C(=O)NNC(=O)c1ccccc1O (stereo not drawn) | -10% | 
CCCCC(=O)OCC(=O)C1(O)Cc2c(O)c3c(c(O)c2C(OC2CC(NC(=O)C(F)(F)F)C(O)C(C)O2)C1)C(=O)c1c(OC)cccc1C3=O (stereo not drawn) |  | 15.8 µM (active)
Cc1ccc(NC(=O)C2CCN(S(=O)(=O)c3ccc(N4CCCC4=O)cc3)CC2)cc1Cl | -8.48% | 
